# Article PMC5540273 (PLoS ONE, 2017)
# Several values for one entry are separate records, joined by “and”; a condition that tells them apart may be missing. Identical values can stand only once. Like-named read-outs stand apart in the source and are kept apart here.
# What was measured:
# [1] = system: SGK; details: concentration: 1 μM, replicates: in singlicate, n = 1
# [2] = system: SIK2; details: concentration: 1 μM, replicates: in singlicate, n = 1
# [3] = system: SIK; details: concentration: 1 μM, replicates: in singlicate, n = 1
# [4] = system: SLK; details: concentration: 1 μM, replicates: in singlicate, n = 1
# [5] = system: T1, SNARK; details: concentration: 1 μM, replicates: in singlicate, n = 1
# T1 construct: gene NUAK2
# [6] = system: SNRK; details: concentration: 1 μM, replicates: in singlicate, n = 1
# [7] = system: SRC; details: concentration: 1 μM, replicates: in singlicate, n = 1
# [8] = system: SRMS; details: concentration: 1 μM, replicates: in singlicate; n = 1
# [9] = system: SRPK1; details: concentration: 1 μM, replicates: in singlicate, n = 1
# [10] = system: SRPK2; details: concentration: 1 μM, replicates: in singlicate, n = 1
# [11] = system: SRPK3; details: concentration: 1 μM, replicates: in singlicate, n = 1
# [12] = system: STK16; details: concentration: 1 μM, replicates: in singlicate, n = 1
# [13] = system: STK33; details: concentration: 1 μM, replicates: in singlicate, n = 1
# [14] = system: STK35; details: concentration: 1 μM, replicates: in singlicate; n = 1
# [15] = system: STK36; details: concentration: 1 μM, replicates: in singlicate; n = 1
# [16] = system: STK39; details: concentration: 1 μM, replicates: in singlicate, n = 1
# [17] = system: SYK; details: concentration: 1 μM, replicates: in singlicate, n = 1
# [18] = system: SgK110; details: concentration: 1 μM, replicates: in singlicate; n = 1
# [19] = system: T2, TAK1; details: concentration: 1 μM, replicates: in singlicate, n = 1
# T2 construct: gene MAP3K7
# [20] = system: TAOK1; details: concentration: 1 μM, replicates: in singlicate, n = 1
# 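Also: KINOMEscan kinase panel screen.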
smiles,measurement,setting,value
CNc1ncnc2[nH]ncc12 [SKF-18355],%Inh,[1],6%
same,%Inh,[2],0%
same,%Inh,[3],0%
same,%Inh,[4],10%
same,%Inh,[5],0%
same,%Inh,[6],0%
same,%Inh,[7],17%
same,%Inh,[8],22%
same,%Inh,[9],0%
same,%Inh,[10],0%
same,%Inh,[11],10%
same,%Inh,[12],0%
same,%Inh,[13],0%
same,%Inh,[14],0%
same,%Inh,[15],0%
same,%Inh,[16],9%
same,%Inh,[17],22%
same,%Inh,[18],0%
same,%Inh,[19],0%
same,%Inh,[20],0%
Cc1c(Cn2c(C)nn3c(=O)cc(N4CCOC(C)C4)nc23)cccc1C(F)(F)F (stereo not shown) [GSK2344444],%Inh,[1],9%
same,%Inh,[2],0%
same,%Inh,[3],0%
same,%Inh,[4],7%
same,%Inh,[5],0%
same,%Inh,[6],0%
same,%Inh,[7],0%
same,%Inh,[8],0%
same,%Inh,[9],32%
same,%Inh,[10],0%
same,%Inh,[11],0%
same,%Inh,[12],0%
same,%Inh,[13],0%
same,%Inh,[14],0%
same,%Inh,[15],0%
same,%Inh,[16],6%
same,%Inh,[17],12%
same,%Inh,[18],0%
same,%Inh,[19],0%
same,%Inh,[20],0%
CSc1ccc(-c2cc3ncnc(SCC(=O)O)c3s2)cc1,%Inh,[1],0%
same,%Inh,[2],0%
same,%Inh,[3],25%
same,%Inh,[4],0%
same,%Inh,[5],0%
same,%Inh,[6],0%
same,%Inh,[7],0%
same,%Inh,[8],0%
same,%Inh,[9],0%
same,%Inh,[10],100%
same,%Inh,[11],0%
same,%Inh,[12],2%
same,%Inh,[13],8%
same,%Inh,[14],0%
same,%Inh,[15],0%
same,%Inh,[16],0%
same,%Inh,[17],15%
same,%Inh,[18],0%
same,%Inh,[19],18%
same,%Inh,[20],0%
Cc1nnc(-c2ccc3ncc(-c4ccc(S(C)=O)cc4)n3c2)o1 (stereo not shown),%Inh,[1],0%
same,%Inh,[2],0%
same,%Inh,[3],9%
same,%Inh,[4],14%
same,%Inh,[5],0%
same,%Inh,[6],2%
same,%Inh,[7],0%
same,%Inh,[8],0%
same,%Inh,[9],0%
same,%Inh,[10],0%
same,%Inh,[11],0%
same,%Inh,[12],0%
same,%Inh,[13],1%
same,%Inh,[14],1%
same,%Inh,[15],9%
same,%Inh,[16],25%
same,%Inh,[17],0%
same,%Inh,[18],0%
same,%Inh,[19],8%
same,%Inh,[20],0%
NCCNS(=O)(=O)c1ccc(-c2ccnc3[nH]ccc23)cc1 [GSK977617],%Inh,[1]; 1 µM,45% and 33%
same,%Inh,[2]; 1 µM,12% and 0%
same,%Inh,[3]; 1 µM,21% and 0%
same,%Inh,[4]; 1 µM,89% and 75%
same,%Inh,[5]; 1 µM,89% and 82%
same,%Inh,[6]; 1 µM,16% and 0%
same,%Inh,[7]; 1 µM,11% and 0%
same,%Inh,[8],0%
same,%Inh,[9]; 1 µM,87% and 65%
same,%Inh,[10]; 1 µM,6% and 0%
same,%Inh,[11]; 1 µM,67% and 37%
same,%Inh,[12]; 1 µM,80% and 68%
same,%Inh,[13]; 1 µM,85% and 71%
same,%Inh,[14],0%
same,%Inh,[15],0%
same,%Inh,[16]; 1 µM,0% and 13%
same,%Inh,[17]; 1 µM,32% and 15%
same,%Inh,[18],0%
same,%Inh,[19]; 1 µM,75% and 65%
same,%Inh,[20]; 1 µM,54% and 40%
COc1ccc(Nc2nccc(N3CCC(NC(=O)Nc4cc(C)ccc4C)C3)n2)cc1 (stereo not shown) [GSK1379741],%Inh,[1],0%
same,%Inh,[2],0%
same,%Inh,[3],0%
same,%Inh,[4],0%
same,%Inh,[5],0%
same,%Inh,[6],0%
same,%Inh,[7],0%
same,%Inh,[8],0%
same,%Inh,[9],27%
same,%Inh,[10],0%
same,%Inh,[11],0%
same,%Inh,[12],7%
same,%Inh,[13],0%
same,%Inh,[14],0%
same,%Inh,[15],100%
same,%Inh,[16],9%
same,%Inh,[17],0%
same,%Inh,[18],0%
same,%Inh,[19],0%
same,%Inh,[20],0%
Cc1ccc(NC(=O)c2ccnc(N3CCN(C)CC3)c2)cc1-c1ccc(C(=O)NCC2CC2)cc1 [GW775604],%Inh,[1],0%
same,%Inh,[2],21%
same,%Inh,[3],0%
same,%Inh,[4],0%
same,%Inh,[5],0%
same,%Inh,[6],0%
same,%Inh,[7],0%
same,%Inh,[8],3%
same,%Inh,[9],0%
same,%Inh,[10],0%
same,%Inh,[11],5%
same,%Inh,[12],0%
same,%Inh,[13],0%
same,%Inh,[14],1%
same,%Inh,[15],0%
same,%Inh,[16],0%
same,%Inh,[17],26%
same,%Inh,[18],3%
same,%Inh,[19],0%
same,%Inh,[20],0%
Cc1nnc(-c2ccc3occ(-c4ccc(C(C)O)cc4)c3c2)o1 (stereo not shown),%Inh,[1],1%
same,%Inh,[2],18%
same,%Inh,[3],10%
same,%Inh,[4],14%
same,%Inh,[5],2%
same,%Inh,[6],9%
same,%Inh,[7],18%
same,%Inh,[8],2%
same,%Inh,[9],0%
same,%Inh,[10],2%
same,%Inh,[11],0%
same,%Inh,[12],12%
same,%Inh,[13],0%
same,%Inh,[14],32%
same,%Inh,[15],19%
same,%Inh,[16],0%
same,%Inh,[17],14%
same,%Inh,[18],25%
same,%Inh,[19],25%
same,%Inh,[20],0%
